Screening results as filed in PubChem BioAssay.
A selection: hits, their analogues and other compounds. The true share with any hit is near 0.54%.
VHR inh abs = DUSP3 (human) phosphatase inhibition. recombinant VHR phosphatase, pNPP absorbance. P51452. actives 0.52% (n = 290,000). inhibition, % at 13.3 µM; in the data active means inhibition above about 50%
Target sequence (P51452 whole entry, looked up): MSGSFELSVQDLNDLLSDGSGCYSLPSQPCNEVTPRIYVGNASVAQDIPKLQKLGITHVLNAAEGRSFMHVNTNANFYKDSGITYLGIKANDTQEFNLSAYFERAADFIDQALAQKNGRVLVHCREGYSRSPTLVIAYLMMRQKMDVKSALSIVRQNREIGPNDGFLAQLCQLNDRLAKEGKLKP
Mtb RmlCD inh = blocks M. tuberculosis RmlC and RmlD coupled enzymes; actives 0.03% (n = 160,000); RmlC+RmlD coupled enzyme assay, percent inhibition; primary screen in compound mixtures; inhibition, % at 3.6 µM; in the data active means inhibition mostly above about 34%, no sharp cut-off
An asterisk follows results filed as active; . = not tested or not shown.

SMILES | VHR inh abs | Mtb RmlCD inh
CN(C)c1nc(N(C)C)n(Cc2c(Cl)cccc2Cl)n1 | 1 | 9
COc1ccc(CC(=O)Nc2ccc(C(=O)O)cc2NC(=O)Cc2ccc(OC)cc2)cc1 | 57* | -2
COc1ccc(C2=Nn3c(nnc3-c3cccnc3)SC2)cc1 | 22 | -4
N#Cc1cc(NC(=O)c2ccc(F)cc2)c(=O)n2c1[nH]c1ccccc12 | 10 | 1
CCCC(=O)Nc1c2c(nn1-c1cccc(C)c1C)CS(=O)(=O)C2 | 13 | .
Cc1cccc(OCCC(=O)Nc2ccc(C)c(S(=O)(=O)N3CCCCC3)c2)c1 | 51* | 4
COc1ccc(-c2[nH]ncc2CNCc2cc(C)n(C)n2)c(F)c1 | 11 | 96
O=C1/C(=C/c2ccc(N3CCCC3)cc2)NC(=S)N1C1CC1 | 52* | 11
CC1=NN(C(C#N)c2ccccc2O)C(C)(C)C1 (stereo not drawn) | 12 | -2
O=C(CN1C(=O)C2C3C=CC(C4CC34)C2C1=O)Nc1cccc2ncccc12 (stereo not drawn) | 53* | .
CCN(CC)S(=O)(=O)c1ccc(NC(=O)C(C)N(c2ccc(OC)cc2)S(C)(=O)=O)cc1 (stereo not drawn) | 4 | 7
COc1ccc(OC)c(NC(=O)CSc2nnc(CNc3ccc(C)cc3C)o2)c1 | 10 | 24
Cc1c(C(C)NC(=O)c2cc(COc3cccc4cnccc34)on2)cnn1C (stereo not drawn) | -2 | .
COC(=O)c1cc(OC)c(OC)cc1N=CC1=C(O)CC(C)(C)CC1=O | 55* | 4
Cc1cccc(C2NC(=O)c3c(sc(C)c3C)N2)c1O (stereo not drawn) | 11 | .
CCOC(=O)Cc1csc(NC(=S)NC(=O)c2ccc(F)cc2)n1 | 7 | 8
COc1ccc(NC(=O)c2ccc(Cl)c(S(=O)(=O)N3CCc4ccccc4C3)c2)cn1 | 13 | 3
CC1(C(=O)N2CCC(CO)(Cc3cccc(C(F)(F)F)c3)CC2)CC1 | -2 | .
Cn1c(=O)n(Cc2ccccc2)c(=O)c2c1nc1n2CCCN1Cc1ccccc1 | 15 | .
Cc1ccc(S(=O)(=O)N(CC(=O)NCC2CCCO2)c2cccc([N+](=O)[O-])c2)cc1 (stereo not drawn) | 5 | .
CSc1ccccc1NS(=O)(=O)c1ccc2c(c1)OCCO2 | -6 | 4
O=C(NCc1ccccc1)c1cc(-c2ccncc2)nc2ccccc12 | 53* | .
CC(C)OCCCn1c(=O)c2ccccc2n2c(CCC(=O)NC3CCN(Cc4ccccc4)CC3)nnc12 | 53* | .
CCOC(=O)C(C)Sc1nnc(-c2ccccc2O)n1Cc1ccccc1 (stereo not drawn) | -2 | 73
NNC(=O)c1sccc1OCc1ccc(F)cc1 | 55* | 30
SMILES | VHR inh abs | Mtb RmlCD inh
CCN(CC)c1nc2c(c(=O)[nH]c(=O)n2C)n1CCCc1ccccc1 | -40 | .
O=C(COC(=O)c1cc(S(=O)(=O)N2CCOCC2)ccc1F)NCc1ccco1 | 10 | .
CCOc1ccc(C2=Nn3c(nnc3-c3cccnc3)SC2)cc1 | 57* | .
Cc1cc(C)cc(C(=O)Nc2c3c(nn2C(C)(C)C)CS(=O)(=O)C3)c1 | 51* | .
COc1ccc(N2CCN(C3CCCN(S(=O)(=O)c4ccc(C)cc4C)C3)CC2)cc1 (stereo not drawn) | 57* | .
Nc1nc(CN2CCN(c3ccccc3)CC2)nc(N2CCCc3ccccc32)n1 | 18 | 37
CCCc1cc(=O)oc2cc(OCC(=O)NCc3ccccn3)ccc12 | -9 | .
COc1ccc(CC(=O)Nc2ccc(N3CCCC3)c(C)c2)cc1 | 50* | .
Cc1noc(C)c1COc1ccc(C(=O)N2CCCC(C(F)(F)F)C2)cc1 (stereo not drawn) | 10 | .
CCCN1CCC(=O)N([C@H](COc2ccccc2)c2ccccc2)CC1 | 55* | .
COc1ccc(N(CC(=O)NC2CC2)S(=O)(=O)c2ccccc2)cc1 | 20 | .
COc1ccc(OCC(O)Cn2c(N3CCCCC3)nc3c2c(=O)[nH]c(=O)n3C)cc1 (stereo not drawn) | 17 | .
O=C1c2cccnc2Oc2ccc(Cl)cc2N1Cc1ccc(F)cc1 | -2 | -4
COc1ccc2nc(SCC(=O)NC3CCCCC3)[nH]c2c1 | 58* | .
CC(C)[C@H](NC(=O)c1ccccc1)C(=O)NCCc1ccccc1 | 7 | .
CCc1ccc2[nH]c(=O)c(CN(CCCN3CCOCC3)C(=O)Nc3ccccc3)cc2c1 | 4 | 2
c1ccc2oc(-c3ccc(Nc4nc(N5CCCCC5)nc(N5CCOCC5)n4)cc3)nc2c1 | -1 | .
Cc1ccc(N2CC(C(=O)NC(C)CCc3ccccc3)CC2=O)cc1 (stereo not drawn) | 53* | .
CC(C)(C)c1ccc(C(=O)Nc2c3c(nn2C(C)(C)C)CS(=O)(=O)C3)cc1 | 28 | .
O=C(O)Cn1c(=O)c(-c2ccccc2)nc2ccccc21 | -6 | .
c1ccc(CSc2ccc(-c3ccco3)nn2)cc1 | 16 | -2
O=C(CSc1ccccc1)N1CCCC(N2CCN(c3cccc(Cl)c3)CC2)C1 (stereo not drawn) | -7 | .
Cc1c(C(=O)NCC2COc3ccccc3O2)oc2ccc(S(=O)(=O)N(C)C3CCCCC3)cc12 (stereo not drawn) | 52* | -10
O=S(=O)(c1ccc(F)cc1)N1CN(Cc2ccco2)c2nc3ccccc3nc21 | 52* | .
Cn1cnc(S(=O)(=O)N2CCN(c3cccc(C(F)(F)F)c3)CC2)c1 | 50* | .
SMILES | VHR inh abs | Mtb RmlCD inh
C(=N\N1CCOCC1)/c1ccsc1 | 57* | .
Cc1c(C(=O)N2CCCCC2)c(S(=O)(=O)N(C)Cc2ccccc2)c(C)n1C | 54* | .
O=C(CCNC(=O)OCc1ccccc1)NC1CCCCC1 | -4 | 11
CCOc1ccc(N2CC(C(=O)Nc3ccccc3N3CCOCC3)CC2=O)cc1 (stereo not drawn) | 41 | -11
O=[N+]([O-])c1cc(S(=O)(=O)Nc2ccccc2)ccc1NCc1ccccc1 | 26 | -15
C=CCN1C(=O)/C(=C2/Sc3ccccc3N2CCCS(=O)(=O)O)SC1=S | 50* | .
O=S(=O)(NCc1nnc2c(C(F)(F)F)cc(Cl)cn12)c1ccccc1 | 6 | .
COc1ccc([N+](=O)[O-])c(OC)c1C(=O)NC(=O)Nc1c(F)c(F)c(F)c(F)c1F | -6 | .
Cc1ccnc(NC(=O)COC(=O)C23CC4CC(CC(C4)C2)C3)n1 | 31 | 3
COc1ccc(S(=O)(=O)N2CC(=O)Nc3ccccc32)cc1 | 15 | .
COc1ccccc1-c1nc(SCC(=O)Nc2cc(C)on2)c2c(=O)n(C)c(=O)n(C)c2n1 | 18 | .
O=C(Cc1ccccc1[N+](=O)[O-])OCc1cccc([N+](=O)[O-])c1 | 47 | .
Cc1ccc2c(c1)N(CC(=O)NCCCN1C(C)CCCC1C)C(=O)c1cccnc1O2 (stereo not drawn) | 41 | .
COc1ccc(N2CCN(CC(=O)Nc3nc(C)cs3)CC2)cc1 | -32 | .
CC(=O)c1ccccc1C(=O)N1CCCC(CCC(=O)N2CCN(c3ccccn3)CC2)C1 (stereo not drawn) | 26 | .
Cc1ccc(S(=O)(=O)Nc2cc(Cl)c(O)c3ncccc23)cc1 | 41 | .
CSc1ccccc1C(=O)NCCCn1ccnc1 | 54* | .
Cc1cc(C(=O)Nc2ccc(Br)cc2F)n(-c2ccccc2)n1 | 58* | .
COC(=O)c1ccc(OCC2NCCc3cc(OC)c(OC)cc32)cc1 (stereo not drawn) | 56* | .
Cc1[nH]n(-c2ccccc2)c(=O)c1N=Nc1ccccc1 | 9 | -13
CC1CN(C(=O)CCC(=O)NCCCc2ccccc2)c2ccccc2O1 (stereo not drawn) | 25 | .
COc1ccc(-c2cc(=O)oc3cc(OC(C)C(=O)O)ccc23)cc1 (stereo not drawn) | 26 | 17
CCOC(=O)c1c(S(=O)(=O)Nc2ccc(C)cn2)c(C)n(C)c1C | 51* | .
O=C1NN(c2ccccc2)C(=O)/C1=C/c1ccc(Sc2cccc3ccccc23)o1 | 51* | .
